The results in this text go back to PubChem BioAssay AID431 (Sanford-Burnham Center for Chemical Genomics, 2006).

Screen size: about 63,000 compounds; about 1,100 (1.7%) were called active. The full list was thinned out, with actives kept by preference. Results with a measured potency or affinity are listed apart. Unmarked numbers belong to inactive results.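 How the source made its calls: active means compounds whose percent cytotoxicity in the single-dose primary screen, scaled between solvent and toxic-drug controls, exceeds 50; inactive means the rest.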

A short description of this assay: cytotoxicity in KRAS-transformed pancreatic duct cells, primary screen, cell-based, fluorescence, HTS (AID 431).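 Further: 0% = DMSO solvent wells and 100% = doxorubicin-treated wells.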 Conditions: HPDE-C7K KRASV12 cells, Alamar Blue viability, 48 h; at 10 µM; hits give high values.
Consider `CCCCn1c(SCN2C(=O)c3ccccc3C2=O)nc2cc(S(N)(=O)=O)ccc21`, for which the cytotoxicity is -14.9%.
`CSc1nc(N)nc(SCC(=O)C23CC4CC(CC(C4)C2)C3)c1C#N`: the cytotoxicity is 76.6% (active).
In the case of `COc1ccc(C(=O)OCCN2C(=O)c3ccccc3C2=O)cc1`, the cytotoxicity is 1.1%.
The value for `CCOc1ccc(-c2nnn(CC(=O)NCc3ccco3)n2)cc1` was 0.2%; that for `Cc1c(Cl)cccc1Nc1ccccc1C(=O)O` was 46%; that for `COc1ccc(-c2n[nH]c(C)c2-c2cnn(-c3ccccc3)c2)c(O)c1` was 29.6%.
The value for `CC(C)CC(=O)Nc1c2c(nn1-c1ccc(F)cc1)CSC2` was -0.6%; that for `Cc1nn(C)cc1C1C2=C(CC(C)(C)CC2=O)OC2=C1C(=O)CC(C)(C)C2` was 2.9%; that for `COc1ccc(-c2cc(-c3cc(F)ccc3O)[nH]n2)cc1OC` was 8.8%.
The figure for `Cc1nn(-c2ccccc2)c(OC(=O)c2cccs2)c1S(=O)(=O)c1ccccc1` is 1.2%; for `COc1ccc(C2CC(=O)C3=C(C2)NC(C)=C(C#N)C3c2ccc(N(C)C)cc2)cc1` (stereo unspecified) it is -3.8%; for `N#CC1=C(N)Oc2n[nH]c(-c3cccs3)c2C1c1ccsc1` (stereo unspecified) it is -8.3%.
For the molecule `OC(CCN1CCCC1)(c1ccccc1)C1CCCCC1` (stereo unspecified), the cytotoxicity is 28.9%.
The figure for `Oc1ccccc1-c1nc(NCC2CCCO2)c2ccccc2n1` (stereo unspecified) is 50.1% (active); for `Cc1cc(NCCCN)nc(-c2ccccc2O)n1` it is 22.2%.
The value for `CN1CCN(C2=Nc3ccccc3Oc3ccc(Cl)cc32)CC1` was -3.2%; that for `Cc1ccc(-c2csc3ncnc(-n4nc(C)cc4N)c23)cc1` was -8.1%; that for `COC(=O)c1ccc(-c2nc3ccc(C)cc3o2)cc1` was 54.8% (active).
The figure for `NC(=O)C1CCCN(Cc2ccc(Cl)cc2)C1` (stereo unspecified) is -10.3%; for `O=C(NCc1ccccn1)c1ccc(/C=N/O)nc1` it is 0.9%; for `C=CCOc1nc2c(c(=O)n(Cc3ccc(Cl)cc3)c(=O)n2C)n1C` it is -0.2%.
Turning to `COc1ccc(OC)c(-c2nnc(NC(=O)C(C)Sc3nncn3C)s2)c1` (stereo unspecified), the cytotoxicity was 4.7%.
On to `N#C/C(C(N)=O)=c1/ccc2c(c1)N1C3=C(CCCC3)CC3CCCCC31N=2` (stereo unspecified), for which the cytotoxicity was 66.4% (active).
For the molecule `Oc1ccc(CNc2ccccc2)c2cccnc12`, the cytotoxicity is 44.4%.
The figure for `COc1cccc(-c2nnc3n2N=C(c2cccc(Br)c2)CS3)c1` is -14.8%; for `COc1ccc(Nc2nc(N3CCCC3)c3ccccc3n2)cc1` it is 22.5%; for `Cc1ccc(CNc2nc3c([nH]2)c(=O)n(C)c(=O)n3C)cc1` it is -19.3%.
The figure for `CCOC(=O)C1CCCN(Cc2ccccc2F)C1` (stereo unspecified) is 4.8%; for `Fc1ccc(Br)cc1C1C=C(c2cccnc2)Nc2ncnn21` (stereo unspecified) it is 10.9%; for `COc1ccc(-c2nnc(SCc3ccccc3)n2N)cc1` it is -12.1%.
The value for `O=C(CN1CCN(Cc2ccccc2Cl)C1=O)N1CCCCCC1` was -10.9%; that for `Cc1ccc2c(c1)[nH]c1c(N3CCN(Cc4ccc5c(c4)OCO5)CC3)ncnc12` was 9.5%.
For `O=C(Nc1ncc(Cc2ccccc2)s1)C1CCCO1` (stereo unspecified), the cytotoxicity is 6.8%.
As to `Cc1ccc(S(=O)(=O)N(CC(=O)NCc2ccncc2)C2CCCCC2)cc1`, the cytotoxicity is 1.7%.
The figure for `O=C(CSc1nc2ccccc2c(=O)n1C1CC1)NCc1ccccc1` is 3.5%.
The value for `O=C(CSc1nnc(COc2ccccc2)o1)NCCc1ccccc1` was -27.9%; that for `O=S(=O)(Nc1ccc2c(c1)OCCO2)c1ccc2oc3ccccc3c2c1` was 73% (active); that for `O=C(Nc1ccc2c(c1)nc1n2CCN(C2CCCCC2)C1)c1ccco1` was -30.2%.
The figure for `O=C(Nc1ccc(F)cc1Cl)c1ccc2c(=O)n3c(nc2c1)CCCCC3` is -3.1%; for `C/C(N)=C(/C#N)C(=O)CSc1nc2cc(Cl)ccc2s1` it is 12%; for `NC1=NC(c2ccccc2Cl)n2c(nc3ccccc32)N1` (stereo unspecified) it is 0.6%.
As to `Cc1cc(C)cc(NC(=O)Cn2ncn3c(cc4ccccc43)c2=O)c1`, the cytotoxicity was -13.3%.
The value for `CCCC(=O)Nc1ccc(Cl)c(NC(=O)c2ccco2)c1` was 3.9%; that for `CC(C)NC(=O)c1ccccc1-c1nc(-c2ccccc2Cl)no1` was 6%; that for `COc1ccc(/C=N/n2c(N)nc3ccccc32)cc1OC` was -9.4%.
The figure for `C=CCOc1nc2c(c(=O)n(C)c(=O)n2C)n1Cc1ccc(Cl)cc1Cl` is -24.2%; for `Cn1cc(Cl)c(C(=O)Nc2cccc(Cl)c2Cl)n1` it is -18.7%; for `CC1CN(c2nnnn2-c2ccccc2)CC(C)O1` (stereo unspecified) it is -6.4%.
The figure for `CC(=O)C(C(C)=O)c1c(Cl)c(O)c(O)c2c(C(=O)c3ccccc3)coc12` is 76.1% (active).
As to `COc1ccc(C2C3=C(Nc4ncnn42)c2ccccc2CC3)cc1OC` (stereo unspecified), the cytotoxicity was 50.3% (active).
The figure for `COc1ccc(NC2=NC3(CCCCC3)N=C(N)N2)cc1` is 10.1%; for `CC(C)=C(C#N)c1nc2ccccc2s1` it is -11.4%; for `Cc1ccc(-c2cc(-c3cccc(F)c3)n[nH]2)c(O)c1` it is 10.8%.
The figure for `CN(C)c1ccc(-c2nn3c(-c4cccnc4)nnc3s2)cc1` is -11.9%; for `COC(=O)Cc1cc(=O)n(-c2nc3ccccc3s2)[nH]1` it is 87.9% (active).
In the case of `Cn1c(N)c(C(=O)NCc2ccccc2)sc1=S`, the cytotoxicity was -2%.
The value for `C=CCn1c2ccccc2c2nnc(SCN3C(=O)c4ccccc4C3=O)nc21` was 7.6%; that for `COc1cc(C(=O)O)ccc1OC(C)=O` was -2.6%.
The figure for `CCOc1ccc(C(=O)Nc2c3c(nn2-c2cccc(C)c2C)CS(=O)C3)cc1` (stereo unspecified) is -6.5%; for `O=C1CC(c2ccccc2)CC2=C1CN(C1CCCCC1)CN2` (stereo unspecified) it is 22%; for `COc1ccccc1-c1cc(C(F)(F)F)nc(S(=O)(=O)CCCC(=O)NC(C)C)n1` it is -3.9%.
The figure for `O=C(c1ccco1)N1CCN(c2ncnc3c2[nH]c2ccccc23)CC1` is 21.1%.
With `Cc1ccc(C(=O)N2CCCC2)cc1S(=O)(=O)Nc1ccccc1`, the cytotoxicity was -7%.
The value for `CCCCCCSC1=C(C#N)C(c2ccc(C)o2)CC(=O)N1` (stereo unspecified) was -6.9%; that for `COC(=O)c1ccc(C)c(NC(=O)CN(c2ccc3c(c2)OCO3)S(C)(=O)=O)c1` was -3.2%; that for `COc1ccccc1CC(=O)N1CCN(c2cccc(C(F)(F)F)c2)CC1` was -1.7%.
As for `COc1cc(C(C)=O)ccc1OC(=O)C(C)N1C(=O)c2ccccc2C1=O` (stereo unspecified), the cytotoxicity is -5.8%.
The figure for `CC(=O)NC1(C(F)(F)F)C(=O)Nc2c1c(=O)[nH]c(=O)n2Cc1ccco1` (stereo unspecified) is -16.1%; for `c1ccc(-n2nnnc2Oc2cccc3cccnc23)cc1` it is -4.5%; for `Cc1c(/C(O)=C2/C(=O)C(=O)N(CCN3CCOCC3)C2c2cccnc2)cnn1-c1ccccc1` (stereo unspecified) it is -12.5%.
The value for `COc1ccc(C(=O)N2CCCC(c3nc(-c4cccs4)no3)C2)cc1` (stereo unspecified) was 3%; that for `CC1CCN(c2nc3c(c(=O)n(C)c(=O)n3C)n2CCSc2nc3ccccc3s2)CC1` was -22%; that for `O=C(Cn1c(=O)oc2ccccc21)N1CCCCC1` was -21%.
The value for `COc1ccc(-n2nc(C(=O)NCC(=O)NCC3CCCO3)c3ccccc3c2=O)c(OC)c1` (stereo unspecified) was 0.7%; that for `COCCn1c(SCC(=O)N2CCCCC2)nc2ccccc2c1=O` was 4.9%.
As for `COc1ccc(CCNC(=O)COc2ccc(S(=O)(=O)N3CCOCC3)cc2)cc1`, the cytotoxicity is 8.2%.
The value for `COc1cc(CN2CCSCC2)cc(OC)c1OC` was -7.4%; that for `CCCCOC(=O)CSC1=C(C#N)C(c2ccc3c(c2)OCO3)CC(=O)N1` (stereo unspecified) was 21.6%; that for `CSc1nnc(Cn2c(=O)sc3ccccc32)n1C` was 6.8%.
With `Cc1oc2cc(O)ccc2c(=O)c1Oc1ccccc1`, the cytotoxicity was -6.1%.
The value for `COc1ccccc1-n1cnc2cc(NC(C)=O)ccc21` was -14.9%; that for `CCCCCOc1ccc(OC(=O)c2ccncc2)cc1` was -0.5%; that for `Cc1nnc(NC(=O)c2cc3n(n2)C(C(F)(F)F)CC(C2CC2)N3)s1` (stereo unspecified) was -34.9%.
The value for `Cc1c(NC(=O)Nc2ccc(Cl)c(Cl)c2)c(=O)n(-c2ccccc2)n1C` was 70.7% (active); that for `COc1ccccc1C(c1nnnn1Cc1ccccc1)N1CCN(c2nc3ccccc3s2)CC1` (stereo unspecified) was -13%; that for `COc1ccc(CCNc2c(C)c(C)nc3ncnn23)cc1` was 33.4%.
The value for `Cc1cc(OCc2nn[nH]n2)c2c(C)c(Cc3ccccc3)c(=O)oc2c1` was 13.7%.
On to `COc1cc2c(C#N)c(N3CCOCC3)nc(N)c2c(N)n1`, for which the cytotoxicity was 46.6%.
The figure for `COc1ccc(-c2cc(C(=O)N3CCN(C(c4ccccc4)c4ccccc4)CC3)no2)cc1` is 2.7%; for `CS(=O)(=O)N1CCc2cc(C(=O)O)ccc21` it is 8.3%; for `O=C(COC(=O)c1ccc(Br)c(S(=O)(=O)N2CCOCC2)c1)NCC1CCCO1` (stereo unspecified) it is -3.7%.
Turning to `COC(=O)CN(c1cc(C(F)(F)F)ccc1Cl)S(C)(=O)=O`, the cytotoxicity is -0.9%.
The figure for `CCN(CC)CCCN1C(=O)C(=O)/C(=C(/O)c2cc(C)ccc2C)C1c1cccnc1` (stereo unspecified) is -4.8%; for `c1cnc(NCCNc2ncccn2)nc1` it is -5.3%.
As for `COCC(C)NC(=O)CCS(=O)(=O)c1nc(-c2ccc(OC)cc2)cc(C(F)(F)F)n1` (stereo unspecified), the cytotoxicity is 52.3% (active).
The figure for `O=C(c1ccco1)N1C2C=CC(C2)C1(C(F)(F)F)C(F)(F)F` (stereo unspecified) is 0.4%.
